Assay results taken from ChEMBL document CHEMBL4513216, “Probing the Open Global Health Chemical Diversity Library for Multistage-Active Starting Points for Next-Generation Antimalarials” (ACS Infect Dis, 2020).
The whole screen tested about 69,000 compounds, of which about 8,600 (12%) showed an effect of 50% or more. The sample as a whole holds a higher share of strong results than the screen did.

Tested on: Plasmodium berghei
Experiment: Screen against P. berghei liver stage (PbLuc), transformed with Luciferase, at 10uM
Type: functional, HepG2
Conditions: tested at 10 uM

SMILES	INHIBITION
O=C(NCc1ccco1)[C@@H]1COC[C@H]2CN(c3ncc(F)cn3)C[C@H]21	3.88%
Cc1ccc(F)c(NS(=O)(=O)c2cc(C(=O)O)oc2C)c1	12.7%
CC(=O)Nc1cnc(-n2ccnc2)nc1	13.8%
COc1cccc(CC(=O)N2CCC(Cc3nnc(SC)n3C)CC2)c1	31.3%
CC1CN(C)CCN1C(=O)c1ccn(-c2ccccc2Cl)n1 (stereo not drawn)	-25.6%
N#CC1(C(=O)N2CCCN(c3nccs3)CC2)CCCC1	7.305%
COCCNC(=O)c1ccc2c(=O)n3c(nc2c1)CCN(C)CC3	-48.5%
O=C(c1ccoc1)N1CC[C@@H](N2CCOCC2)[C@@H]1Cc1ccccc1	35.7%
c1cc(-c2ccc3c(c2)CCC32CCN(c3nncs3)CC2)ccn1	62.8%
O=C(NS(=O)(=O)Cc1ccc(F)cc1)C1CCc2ccccc21 (stereo not drawn)	11.7%
Cc1cccc(CN2CCC3(CCCN(C(=O)N4CCCC4)C3)C2=O)n1 (stereo not drawn)	-29.3%
Cc1nc(CN(C)S(=O)(=O)c2ccccc2Br)no1	58.1%
CC1=N[C@@]2(CC[C@@H]3CN(CC4CC4)C[C@@H]32)C(=O)N1CC1CC1	12.4%
COc1ncccc1C(=O)NCCn1cnc(C)cc1=O	-70.7%
CN(C)S(=O)(=O)N1C[C@H](Oc2cccnc2)[C@H]2OCCC[C@H]21	14.2%
CCn1nc(C)c2nc(C)nc(NCCCn3cccn3)c21	39.1%
Cc1cnc(CN2CCN(c3ccnc(-c4ccccc4)n3)CC2)cn1	47.2%
Cc1cc(CN2CCCCC2Cn2cncn2)no1 (stereo not drawn)	20.8%
CCOC(=O)CC(c1cccc(OC)c1OC)c1c(C)[nH][nH]c1=O (stereo not drawn)	3.6%
COCC1CC2(CCNCC2)CN1Cc1csc(C)n1 (stereo not drawn)	-15.3%
O=C(CN1CCCCC1=O)N1CCC2(CC1)[C@H](O)C[C@@H]2O	44%
CN(Cc1noc(C2CC2)n1)C1CCN(Cc2nnc(C3CC3)o2)C1 (stereo not drawn)	51.6%
CNS(=O)(=O)c1cc(C(=O)NC2COc3ccccc32)cc(C)c1C (stereo not drawn)	18.4%
Cc1nc(Cn2c3c(ccc2=O)CCN(CC2CC2)CC3)cs1	-8.85%
Fc1cnc(N2CC3(CCN(CC4CC4)C3)C2)nc1	-81.2%
Cc1cc(C)n(CC2CN(CC(=O)NC3CCOCC3)CCO2)n1 (stereo not drawn)	36.1%
CC(C)c1nnc2n1CCN(C(=O)c1ccnc(-n3ccnc3)c1)C2	31.2%

SMILES	INHIBITION
O=S(=O)(NCC1COc2ccccc2C1)N1CCCCCC1 (stereo not drawn)	-9.3%
CCN(CC)C(CNC(=O)c1ccnc(N(C)C)c1)c1ccsc1 (stereo not drawn)	13.3%
CN1CCCCC12CCN(c1nncs1)CC2	-0.804%
CN1CC(c2cc(O)nc(NCc3cccc(F)c3)n2)CC1=O (stereo not drawn)	-34.6%
COCCN1C[C@@H]2CN(Cc3cccc(F)c3)CCC[C@]2(C(=O)O)C1	-1.64%
COCCn1c(=O)n(Cc2cccc(F)c2F)c2cc(C(=O)O)ccc21	55%
COc1cccc2c1OCC(NC(=O)NC1CCN(C3CC3)CC1)C2 (stereo not drawn)	-3.16%
COCCO[C@H]1CCN(C(=O)c2ccco2)[C@H]1Cc1cnn(C)c1	-22.5%
Cc1ccc2cc(CNCCCN3CCOCC3)c(=O)[nH]c2c1C	-5.71%
CCCc1n[nH]c(C2CN(Cc3nnc(C4CCC4)o3)CCO2)n1 (stereo not drawn)	-25.8%
N#Cc1cccc(C(=O)N2CCCC(O)(CO)CC2)c1 (stereo not drawn)	66.9%
CCS(=O)(=O)N1CCCC2(CCCN2Cc2cccc(F)c2)C1 (stereo not drawn)	-22.1%
CCOc1ccc2nc(CN3CCC(CNC(C)=O)C3)ccc2c1 (stereo not drawn)	51.5%
O=C1CC(c2cccs2)Cc2[nH]c(=O)c(C(=O)NC3CCCC3)cc21 (stereo not drawn)	59.5%
Cc1ccc(N2CC[C@H]3OCC[C@@]3(C(=O)NC(C)C)C2)nn1	35.1%
OCCOc1ccc(NCc2cccc3[nH]ccc23)cn1	68.2%
CC(NCC(N)=O)c1c(F)cccc1Cl (stereo not drawn)	67.1%
Cc1c(NC(=O)c2ccc(Br)cc2)c(C(=O)N(C)C)nn1C	17.6%
COc1ccccc1CN(Cc1cccc(C)c1)C(=O)[C@@H](N)CC(=O)O	11.8%
Cc1nc(COC(=O)c2cccc3c2OCCO3)no1	70.1%
CC(=O)N1CCN(c2ncnc3cc4c(cc23)OCCO4)CC1	36.6%
COCCC(=O)N1CCCC2(CCC(=O)N2CCOC)CC1 (stereo not drawn)	54.9%
CCN1C(=O)CCC12CCC(NC(=O)c1ccncc1F)CC2 (stereo not drawn)	38.3%
Cc1ccc(CNC(=O)CN2CCN(CC(O)c3ccco3)CC2)cc1 (stereo not drawn)	-1.58%
O=C(NCC1CC1)C1CN(C(=O)Nc2ccccc2)CC12CCOCC2 (stereo not drawn)	19.4%
COc1ccc(C2=NOC(CO)C2)cc1 (stereo not drawn)	35.8%
